JMJD2A Tudor = inhibitors of human JMJD2A Tudor domain | O75164 | AlphaScreen JMJD2A-Tudor / H3K4me3 peptide binding | Potency, µM (highest dose often 114 µM), hits mostly inhibitors | 390,000 tested, 4.4% active; further: nearly all actives have a fitted effect of over 50% in size
HP1b chromo inh = inhibitors of HP1-beta chromodomain binding to methylated histone tails; P83916; AlphaScreen HP1-beta / biotin-H3K9me3 peptide binding; Potency, µM (doses to about 114 µM), most hits filed as inhibitors; 390,000 tested, 0.56% active; AID 540317; further: nearly all actives have a fitted effect of over 70% in size
Target sequence (P83916 whole entry, looked up): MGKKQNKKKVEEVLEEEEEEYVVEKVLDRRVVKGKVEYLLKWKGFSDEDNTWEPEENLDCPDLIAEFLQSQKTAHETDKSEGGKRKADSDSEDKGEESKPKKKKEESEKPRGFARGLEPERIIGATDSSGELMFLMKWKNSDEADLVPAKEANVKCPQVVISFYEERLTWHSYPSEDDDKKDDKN
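Compound inhibition of the preformed complex between 50 nM HP1-beta and 50 nM biotinylated H3K9me3 peptide was read by AlphaScreen. Buffer was PBS pH 7.4 with 0.01% Tween-20. Incubations ran 30 min at room temperature, with 10 ug/mL donor/acceptor beads.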
Sfp PPTase inh = inhibitors of Bacillus subtilis Sfp phosphopantetheinyl transferase; Q9F4F7; Biochemical Sfp PPTase activity, qHTS; Potency, µM, usual class: inhibitors; 310,000 tested, 3.5% active; AID 1490;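 further: the enzyme is Sfp with the accession as filed and its product quenches rhodamine fluorescence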
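Buffer: 50 mM Hepes-Na pH 7.6, 10 mM MgCl2, 0.01% Nonidet P-40, 0.01% BSA. Enzyme 15 nM, pre-exposed to compound 15 min; substrates then added and fluorescence change tracked over 30 min.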
BAZ2B inh = blocks human BAZ2B; AlphaScreen BAZ2B-H3K14Ac peptide displacement; Potency, µM (highest dose often 114 µM), most hits filed as inhibitors; 360,000 tested, 4.4% active; AID 504333; further: nearly all actives have a fitted effect of over 60% in size
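Compounds, titrated to a top concentration of 110 uM, were incubated 30 min at room temperature with preformed BAZ2B/acetyl-K14 H3 peptide complex (50 nM each). Proximity signal was measured by AlphaScreen after 20 min with beads.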
G9a block = G9a (human) methyltransferase inhibition | Q96KQ7 | G9a H3K9 monomethylation, AlphaScreen, 2 h | Potency, µM (highest dose often 102 µM), actives largely listed as inhibitors | 350,000 tested, 8.8% active | AID 504332; further: nearly all actives have a fitted effect of over 75% in size
Target sequence (Q96KQ7 913-1193 limits assumed): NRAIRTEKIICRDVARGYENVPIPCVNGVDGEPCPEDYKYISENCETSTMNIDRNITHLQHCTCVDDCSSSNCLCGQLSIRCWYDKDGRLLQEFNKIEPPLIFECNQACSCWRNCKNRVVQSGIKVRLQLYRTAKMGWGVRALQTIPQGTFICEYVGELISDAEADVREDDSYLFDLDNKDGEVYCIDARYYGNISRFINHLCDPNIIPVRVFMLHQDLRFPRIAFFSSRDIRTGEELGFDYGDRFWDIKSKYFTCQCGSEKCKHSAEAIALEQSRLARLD
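Quantitative HTS format: methyltransferase activity on a biotin-tagged H3K9 peptide is measured by AlphaScreen, using a rabbit anti-monomethyl-H3K9 antibody with streptavidin donor and anti-IgG acceptor beads. Final levels are 20 nM enzyme, 500 nM peptide, 20 uM SAM; 2 h RT.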
L3MBTL1 block = blocks human L3MBTL1. Q9Y468. AlphaScreen L3MBTL1–H3K9me1 peptide binding. Potency, µM (series often up to 57.1 µM), usual class: inhibitors. 230,000 tested, 0.66% active. AID 485360; further: nearly all actives have a fitted effect of over 60% in size
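L3MBTL1 (50 nM) pre-complexed 30 min with biotinylated H3(1-15)K9me1 peptide (75 nM), then compounds added for 30 min at room temperature; AlphaScreen streptavidin donor/nickel chelate acceptor beads (10 ug/mL final) read after 30 min dark incubation.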
Of the large screens only hits and unclear results are named; the others gave an inactive call. This is a sample that favours compounds with a hit; in the whole collection about 12% have one here. The call rests on the fitted dose curve; in most records, active means well fitted curve in the direction sought with a large enough effect; inconclusive means small, poorly fitted or top-dose-only effect, or another doubt; inactive means no such curve, though single readings can be large; an effect the other way counts as inactive or inconclusive.

O=C(NN=Cc1ccc(Cl)cc1Cl)C1CC1	none (no result: Sfp PPTase inh, BAZ2B inh, G9a block, L3MBTL1 block)
Clc1ccc(-c2nc3nc4ccccc4nc3n2Cc2ccco2)cc1	Sfp PPTase inh 7.1µM (no result: L3MBTL1 block)
O=C(Cn1cc(COc2ccc3ccc(=O)oc3c2)nn1)c1ccc(O)cc1	none (no result: Sfp PPTase inh, BAZ2B inh, G9a block, L3MBTL1 block)
CCOc1ccccc1C(=O)NCC(=O)OCC(=O)c1c(N)n(C)c(=O)n(C)c1=O	none (no result: Sfp PPTase inh, BAZ2B inh, G9a block)
CN(C)c1ccc(NC(=O)COC(=O)c2cc(Cl)ccc2[N+](=O)[O-])cc1	JMJD2A Tudor 25µM, HP1b chromo inh 50µM, BAZ2B inh 35µM, G9a block 6.3µM, L3MBTL1 block inconclusive
COc1cc(/C=N/N=C(N)N)ccc1OCc1ccc(Cl)cc1	JMJD2A Tudor inconclusive, Sfp PPTase inh 15.8µM, G9a block inconclusive
Cc1cccc(C)c1NC(=O)CSc1nnc(NC(=O)CN2CCOCC2)s1	JMJD2A Tudor 89µM, BAZ2B inh inconclusive
Cc1nn(-c2ccccc2)c(N2CCCC2)c1/C=N/Nc1ccc(S(=O)(=O)Nc2ccccc2)cc1[N+](=O)[O-]	JMJD2A Tudor 5.01µM, HP1b chromo inh inconclusive, BAZ2B inh inconclusive, G9a block inconclusive
O=C(CCCN1C(=O)/C(=C\c2ccco2)SC1=S)Nc1ccc2ccccc2c1	Sfp PPTase inh inconclusive, BAZ2B inh inconclusive, G9a block 25µM
O=c1ccc(S(=O)(=O)N2CCCC2)cn1Cc1ccc(F)cc1	G9a block 3.55µM (no result: Sfp PPTase inh)
O=C(Cn1ncc2ccsc2c1=O)N1CCN(c2ccc(F)cc2)CC1	none (no result: Sfp PPTase inh, L3MBTL1 block)
CC1(C)CC(=O)C2=C(C1)N(Cc1ccco1)C(=O)C2(NC(=O)C1CCCCC1)C(F)(F)F (stereo not drawn)	Sfp PPTase inh 25.1µM
COc1ccc(CNc2nc(-c3ccco3)nn2S(=O)(=O)c2ccc(Cl)cc2)cc1OC	JMJD2A Tudor inconclusive, BAZ2B inh inconclusive, G9a block inconclusive (no result: Sfp PPTase inh, L3MBTL1 block)
COc1ccc(C)cc1NC(=O)C(c1ccccc1)N1CCNC(=O)C1 (stereo not drawn)	G9a block 50µM (no result: JMJD2A Tudor, HP1b chromo inh)
Cc1nn(Cc2ccc(Cl)cc2)c2sc(C(=O)O)cc12	G9a block 1µM (no result: L3MBTL1 block)
CN1CCN(c2cc3c(nn2)Oc2ccccc2N3C)CC1	none (no result: JMJD2A Tudor, HP1b chromo inh, BAZ2B inh, L3MBTL1 block)
O=C(Nc1ccccc1)c1[nH]ncc1[N+](=O)[O-]	none (no result: L3MBTL1 block)
Clc1cc2c(nn1)Nc1ccccc1S2	none
Cc1ccc(C)c(NC(=O)c2cc(S(=O)(=O)N3CCCc4ccccc43)ccc2F)c1	none (no result: Sfp PPTase inh, L3MBTL1 block)
N#CCCS(=O)(=O)c1ccccc1	none (no result: JMJD2A Tudor, HP1b chromo inh, BAZ2B inh, G9a block, L3MBTL1 block)
C#CCOCCOCCOCCNc1nc(N2CCN(C(=O)[C@H](CCC(=O)O)n3cc(C(N)CO)nn3)CC2)nc(N2CCN(C(=O)[C@H](CCC(=O)O)n3cc(C(N)CC(C)C)nn3)CC2)n1 (stereo partly drawn)	Sfp PPTase inh 89µM, BAZ2B inh 20µM, G9a block inconclusive (no result: JMJD2A Tudor, HP1b chromo inh, L3MBTL1 block)
CCOC(=O)c1c(S(=O)(=O)NCC(=O)N2CCN(c3cccc(Cl)c3)CC2)c(C)n(C)c1C	none (no result: Sfp PPTase inh, L3MBTL1 block)
O=C(Nc1ccccc1OC(=O)c1ccccc1)c1ccccc1	none (no result: Sfp PPTase inh, BAZ2B inh, G9a block, L3MBTL1 block)
CCOC(=O)/C(C#N)=C/c1ccc(-c2ccc(C)cc2)o1	none (no result: Sfp PPTase inh, L3MBTL1 block)
CC(C)N1CCc2c(sc(NC(=O)c3ccc(S(=O)(=O)N4CCCCC4C)cc3)c2C(N)=O)C1 (stereo not drawn)	BAZ2B inh 50.1µM (no result: L3MBTL1 block)
CCOc1ccc(NC(=O)c2ccc(NC(=O)c3cn4c5c(c(N6CCN(C)CC6)c(F)cc5c3=O)OCC4C)cc2)cc1 (stereo not drawn)	G9a block 50µM
CCc1ccc(S(=O)(=O)c2nnn3c2nc(NC(C)C)c2cc(Cl)ccc23)cc1	none (no result: Sfp PPTase inh, L3MBTL1 block)
O=C(NCC(c1ccco1)N1CCc2ccccc21)c1c(F)cccc1F (stereo not drawn)	BAZ2B inh inconclusive (no result: Sfp PPTase inh)
CNC(=O)N(O)C1N(/N=C/c2ccccc2O)C(=S)SC1(C)C (stereo not drawn)	Sfp PPTase inh 44.7µM (no result: G9a block)
Cc1ccc(Nc2ccc(C(F)(F)F)cc2[N+](=O)[O-])cc1	JMJD2A Tudor inconclusive, HP1b chromo inh inconclusive, BAZ2B inh inconclusive, G9a block 3.2µM
